# Measured values as given in ChEMBL document CHEMBL3433997, “St. Jude Leishmania screening dataset” (2016).
# Target: Glucose transporter (Leishmania mexicana) (UniProt O61059)
# Assay: ST_JUDE_LEISH: Cytotoxicity at 2uM final concentration against transgenic Leishmania Mexicana promastigotes LmGT2 that are glucose transport deficient and complemented with the L. Mexicana glucose transporter 2. Activity is measured by DNA content using SYBR green in vitro
# Type: functional
row,Compound,inhibition
1,CS(=O)(=O)Nc1cccc(-c2cnc3[nH]cc(-c4cccc(CN)c4)c3c2)c1,3.74%
2,Cc1cc(N2CCCC2)nc(Nc2ccc(NC(=O)c3ccc(Br)o3)cc2)n1,5.64%
3,COc1ccc(C)cc1NC(=O)CSc1nc2cccnc2n1C1CCCCC1,3.28%
4,Cc1cccc(CNc2nc(C)cc(N[C@@H](Cc3ccccc3)C(=O)NCCc3ccccc3)n2)c1,0.77%
5,O=C1CCCN1CCCNCc1ccc(-c2ccc(-c3nc4cc(C(F)(F)F)ccc4[nH]3)cc2)cc1,2.6%
6,Cc1cccc2nc(-c3ccc(-c4ccc(CN5CCC(C(N)=O)CC5)cc4)cc3)[nH]c12,5.21%
7,C[C@H](N[C@H]1CCCc2c1[nH]c1ccc(Br)cc21)c1ccccc1,0.74%
8,Nc1ccc(-c2ccc(NC(=O)Nc3ccccc3)cc2)cn1,3.08%
9,NC(=O)C1CCN(Cc2ccc(-c3ccc(-c4nc5cc(F)ccc5[nH]4)cc3)cc2)CC1,10.8%
10,CN1CCN(c2ccnc3ccc(NC(=O)Nc4cccc5ccccc45)cc23)CC1,1.87%
11,CC1CN(c2cnn(C/C=C/c3ccc(NC(=O)c4ccc5nonc5c4)cc3)c(=O)c2Cl)CC(C)N1 (stereo not given),3.26%
12,CN(C)CCOc1ccc(-c2cc(-c3ccncc3)c(-c3ccc(Cl)c(O)c3)[nH]2)cc1,1.4%
13,OC(CNCc1ccccc1)c1cc(OCc2ccccc2)cc(OCc2ccccc2)c1 (stereo not given),-0.63%
14,CC(C)=CC1C(C(=O)n2c(=N)[nH]c3ccccc32)C1(C)C (stereo not given),5.36%
15,COCCNCc1ccc(-c2ccc3c(Nc4ccc(Cl)cc4F)ccnc3c2)o1,4.33%
16,CCOc1ccccc1C1C(C(=O)C(C)(C)C)N2c3ccc(Br)cc3C=CC2C12C(=O)c1ccccc1C2=O (stereo not given),57.1%
17,CN1CCN(c2ccnc3ccc(NC(=O)Nc4ccc(Cl)cc4)cc23)CC1,-1.7%
18,Cc1ccc(Cn2nc(N3CCNCC3)ccc2=O)cc1NC(=O)Nc1ccc(-c2ccccc2)cc1,-1.04%
19,CCCC(=O)Nc1ccc(Cl)c(NC(=O)COc2cc(C)ccc2C(C)C)c1,8.05%
20,CN(Cc1ccccc1)C(=O)CCNS(=O)(=O)c1cc(Br)cnc1N,6.07%

row,Compound,inhibition
1,CC1CCCN1Cc1ccc(-c2ccc3c(=O)cc(CCc4cccc(F)c4F)n(CC(=O)N(C)Cc4ccc(-c5ccc(C(F)(F)F)cc5)cc4)c3n2)cc1 (stereo not given),10.4%
2,CCC(NCc1ccc(-c2cncc(C(=O)NCC(C)C)c2)cc1)c1ccccc1 (stereo not given),8.76%
3,O=C(COc1cccc([N+](=O)[O-])c1)Nc1ccc(-c2nc3ccccc3[nH]2)cc1,-1.82%
4,COc1cc(NC(=O)c2sc(-c3ccc(Cl)cc3)cc2NC(=O)c2cccnc2)ccc1OCCN1CCCC1,6.19%
5,O=C(Nc1cccc(-c2ccc(-c3nc4cc(C(F)(F)F)ccc4[nH]3)cc2)c1)c1csnn1,0.51%
6,CCOc1ccccc1NC(=O)Nc1ccc2c(c1)CCN(C1CCC1)CC2,10.2%
7,NC1=NC(c2ccccc2)(c2ccccc2)C(=O)N1Cc1ccc(-c2ccncc2)cc1,6.42%
8,CCOC(=O)c1ccc2[nH]c(-c3ccc(C(=O)NCc4ccc(C(C)(C)C)cc4)cc3)nc2c1,1.02%
9,Cc1cc(C(F)(F)F)n2nc(C(=O)N(Cc3cncn3Cc3ccccc3F)CC3CC3)cc2n1,-0.18%
10,COc1cc(Cc2cnc(N)nc2N)c2ccsc2c1OC,1.58%
11,CC(C)(CNC(=O)/C=C/c1ccc(C(F)(F)F)cc1)CNc1cc(=O)c2ccccc2[nH]1,1.66%
12,Cc1cccc2nc(-c3ccc(-c4cccc(NCc5cn6cccnc6n5)c4)cc3)[nH]c12,-2.51%
13,O=c1cc(NCCCNC(CNCCc2ccccc2)c2cc(Br)cc(Br)c2)[nH]c2ccccc12 (stereo not given),2.67%
14,O=C(N[C@@H](Cc1ccccc1)C(=O)NC1CCCc2ccccc21)c1ccc(O)c(-c2cccc(C(F)(F)F)c2)c1 (stereo not given in full),-1.61%
15,Cc1cc2c(NC(=O)NC3CCN(Cc4ccc(Cl)c(Cl)c4)CC3)cccc2cn1,-3.37%
16,CNC(=O)Cc1ccc(C(=O)Nc2cccc(-c3cccc(-c4nc5cccc(C)c5[nH]4)c3)c2)cc1,-1.69%
17,O=C(Nc1ccc(OC2CCN(Cc3ccsc3)C2)c(Cl)c1)c1ccco1 (stereo not given),0.21%
18,COc1ccc(-c2nc(NC(=O)Cc3ccc(OC)c(OC)c3)sc2C)cc1,1.83%
19,COc1ccc(-c2cnc3[nH]cc(-c4ccc(CCC(=O)O)cc4)c3c2)cn1,6.38%
20,OC1CCCN(Cc2ccc(-c3cccc(-c4nc5cc(F)ccc5[nH]4)c3)cc2)C1 (stereo not given),5.69%
